In PubChem BioAssay AID1159580 (chemical genetic matrix, 2015):
The whole screen tested about 5,500 compounds, of which about 2,000 (36%) were called active. Another 18% or so got no clear call; they are omitted. Rule as the data show it: active = normalized growth mostly below about 0.91 (no sharp cut-off); inconclusive = no clear call, values can overlap the other calls; inactive = mostly above about 0.92. This is one part of the list.

Assay: chemical genetic growth profiling, strain panel (AID 1159580);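 also: tested at 20 µM; growth read once vehicle control cultures reached saturation at 30 °C; 1 = growth at the plate median or of vehicle wells; lower values mean less growth of the strain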
Details: S. cerevisiae deletion strains, growth OD
[1] = locus YAR019C, strain CDC15, hits give low values
[2] = locus YBL105C, strain PKC1, hits give low values
[3] = locus YBR135W, strain CKS1, hits give low values
[4] = locus YBR136W, strain MEC1, hits give low values
[5] = locus YBR160W, strain CDC28, hits give low values
[6] = locus YDL017W, strain CDC7, hits give low values
[7] = locus YDL028C, strain MPS1, hits give low values
[8] = locus YDL101C, strain DUN1, hits give low values
[9] = locus YDL108W, strain KIN28, hits give low values
[10] = locus YDL132W, strain cdc53, hits give low values
[11] = locus YDL214C, strain PRR2, hits give low values
[12] = locus YDR052C, strain DBF4, hits give low values
[13] = locus YDR054C, strain cdc34, hits give low values
[14] = locus YDR226W, strain ADK1, hits give low values
[15] = locus YDR477W, strain SNF1, hits give low values
[16] = locus YER123W, strain YCK3, hits give low values
[17] = locus YER133W, strain GLC7, hits give low values
[18] = locus YFL009W, strain cdc4, hits give low values
[19] = locus YFL029C, strain CAK1, hits give low values
[20] = locus YFR003C, strain YPI1, hits give low values
[21] = locus YFR019W, strain FAB1, hits give low values
[22] = locus YFR028C, strain CDC14, hits give low values
[23] = locus YGR040W, strain KSS1, hits give low values
[24] = locus YGR052W, strain FMP48, hits give low values
[25] = locus YGR092W, strain DBF2, hits give low values
[26] = locus YHR030C, strain SLT2, hits give low values
[27] = locus YHR079C, strain IRE1, hits give low values
[28] = locus YHR082C, strain KSP1, hits give low values
[29] = locus YHR205W, strain SCH9, hits give low values
[30] = locus YIL147C, strain SLN1, hits give low values
[31] = locus YJL095W, strain BCK1, hits give low values
[32] = locus YJL128C, strain PBS2, hits give low values
[33] = locus YJL157C, strain FAR1, hits give low values
[34] = locus YJR016C, strain ILV3, hits give low values
[35] = locus YJR066W, strain TOR1 (second series), hits give low values
[36] = locus YJR066W, strain TOR1, hits give low values
[37] = locus YKL048C, strain ELM1, hits give low values
[38] = locus YKL067W, strain YNK1, hits give low values
[39] = locus YKL101W, strain HSL1, hits give low values
[40] = locus YKL193C, strain SDS22, hits give low values
[41] = locus YKL203C, strain TOR2, hits give low values
[42] = locus YLR113W, strain HOG1, hits give low values
[43] = locus YLR133W, strain CKI1, hits give low values
[44] = locus YLR403W, strain SFP1, hits give low values
[45] = locus YML070W, strain DAK1, hits give low values
[46] = locus YMR001C, strain CDC5, hits give low values
[47] = locus YMR205C, strain PFK2 (second series), hits give low values
[48] = locus YMR277W, strain FCP1, hits give low values
[49] = locus YNL006W, strain LST8, hits give low values
[50] = locus YNL020C, strain ARK1, hits give low values
[51] = locus YNL161W, strain CBK1, hits give low values
[52] = locus YNL183C, strain NPR1, hits give low values
[53] = locus YNL207W, strain RIO2, hits give low values
[54] = locus YNL222W, strain SSU72, hits give low values
[55] = locus YNL307C, strain MCK1 (second series), hits give low values
[56] = locus YOL078W, strain AVO1, hits give low values
[57] = locus YOL136C, strain PFK27, hits give low values
[58] = locus YOR061W, strain CKA2, hits give low values
[59] = locus YOR119C, strain RIO1, hits give low values
[60] = locus YOR231W, strain MKK1, hits give low values
[61] = locus YOR329C, strain SCD5, hits give low values
[62] = locus YPL031C, strain PHO85, hits give low values
[63] = locus YPL153C, strain RAD53, hits give low values
[64] = locus YPL204W, strain HRR25, hits give low values
[65] = locus YPL209C, strain IPL1, hits give low values
[66] = locus YPL256C, strain CLN2, hits give low values
[67] = locus YPR025C, strain CCL1, hits give low values
[68] = locus YPR106W, strain ISR1, hits give low values
[69] = locus YPR111W, strain DBF20, hits give low values
[70] = strain NNK1, hits give low values
[71] = strain TSCII, hits give low values

Measured: normalized growth

C[C@@H](Nc1ncnc2sc3c(c12)CCCC3)c1ccccc1
active: [42] 0.766 | [66] 0.787
inactive: [1] 0.955 | [2] 0.955 | [3] 0.953 | [4] 0.958 | [5] 0.942 | [6] 0.961 | [7] 0.954 | [8] 0.945 | [9] 0.95 | [10] 0.951 | [11] 0.904 | [12] 0.963 | [13] 0.94 | [14] 0.963 | [15] 0.932 | [16] 0.895 | [17] 0.928 | [18] 0.951 | [19] 0.949 | [20] 0.958 | [21] 0.941 | [22] 0.951 | [23] 0.913 | [24] 0.954 | [25] 0.901 | [26] 0.924 | [27] 0.914 | [28] 0.944 | [29] 0.877 | [30] 0.954 | [31] 0.931 | [32] 0.889 | [33] 0.916 | [34] 0.963 | [35] 0.901 | [36] 0.969 | [37] 0.907 | [38] 0.917 | [39] 0.891 | [40] 0.953 | [41] 0.967 | [43] 0.919 | [44] 0.89 | [45] 0.893 | [46] 0.951 | [47] 0.919 | [48] 0.951 | [49] 0.956 | [50] 0.915 | [51] 0.954 | [52] 0.918 | [53] 0.944 | [54] 0.949 | [55] 0.912 | [56] 0.955 | [57] 0.893 | [58] 0.916 | [59] 0.979 | [60] 0.844 | [61] 0.959 | [62] 0.942 | [63] 0.918 | [64] 0.932 | [65] 0.947 | [67] 0.949 | [68] 0.93 | [69] 0.922 | [70] 0.929 | [71] 0.951

CC(C)N(CCC(=O)c1ccc2ccccc2c1)Cc1ccccc1
active: locus YAL013W, strain DEP1, hits give low values 0.086 | locus YAL040C, strain CLN3, hits give low values 0.0757 | locus YCL061C, strain MRC1 (second series), hits give low values 0.0525 | locus YDR150W, strain NUM1, hits give low values 0.058 | locus YDR363W, strain ESC2, hits give low values 0.141 | locus YER002W, strain NOP16, hits give low values 0.0619 | locus YGR078C, strain PAC10, hits give low values 0.107 | locus YJR075W, strain HOC1, hits give low values 0.0706 | locus YMR307W, strain GAS1, hits give low values 0.0933 | locus YNL128W, strain TEP1, hits give low values 0.0691 | locus YNL153C, strain GIM3, hits give low values 0.0944 | locus YNL175C, strain NOP13, hits give low values 0.111 | locus YNL197C, strain WHI3, hits give low values 0.534 | locus YNL224C, strain SQS1, hits give low values 0.0703 | locus YOR083W, strain WHI5 (second series), hits give low values 0.124

CC1CCC(C(C)C)C(N(Cc2ccccc2)C(=O)c2ccccc2)C1 (stereo unspecified)
inactive: [1] 0.996 | [2] 0.987 | [3] 0.986 | [4] 0.98 | [5] 0.986 | [6] 0.987 | [7] 0.994 | [8] 0.974 | [9] 0.986 | [10] 0.984 | [11] 0.961 | [12] 0.985 | [13] 0.991 | [14] 0.98 | [15] 0.98 | [16] 0.97 | [17] 0.978 | [18] 0.985 | [19] 0.994 | [20] 0.985 | [21] 0.954 | [22] 0.981 | [23] 0.963 | [24] 0.969 | [25] 0.946 | [26] 1.01 | [27] 1 | [28] 1.01 | [29] 0.911 | [30] 0.987 | [31] 0.923 | [32] 0.923 | [33] 0.979 | [34] 0.992 | [35] 0.959 | [36] 1.01 | [37] 0.958 | [38] 0.967 | [39] 0.932 | [40] 0.994 | [41] 1.01 | [42] 0.922 | [43] 0.945 | [44] 0.913 | [45] 0.961 | [46] 0.992 | [47] 0.976 | [48] 0.987 | [49] 0.988 | [50] 0.956 | [51] 0.984 | [52] 0.975 | [53] 0.979 | [54] 0.99 | [55] 0.898 | [56] 0.981 | [57] 0.925 | [58] 0.971 | [59] 1.05 | [60] 0.977 | [61] 0.991 | [62] 0.981 | [63] 0.983 | [64] 0.952 | [65] 0.986 | [66] 1.04 | [67] 0.988 | [68] 0.976 | [69] 0.948 | [70] 0.965 | [71] 0.985

CNCC[C@H](Oc1cccc2ccccc12)c1cccs1
inactive: [26] 0.991 | [27] 0.993 | [31] 1 | [36] 0.924 | [42] 1.02 | [52] 0.938 | [60] 0.988 | [66] 0.987

CNC(=O)Sc1c(-c2ccc(Cl)cc2)nn(C(=O)NC)c1SC
inactive: [1] 0.979 | [2] 0.961 | [3] 0.949 | [4] 0.952 | [5] 0.961 | [6] 0.949 | [7] 0.941 | [8] 0.958 | [9] 0.94 | [10] 0.978 | [12] 0.939 | [13] 0.985 | [14] 0.952 | [18] 0.962 | [19] 0.974 | [20] 0.946 | [22] 0.985 | [30] 0.934 | [32] 0.911 | [34] 0.969 | [40] 0.97 | [46] 0.971 | [48] 0.979 | [49] 0.971 | [51] 0.954 | [53] 0.964 | [54] 0.969 | [56] 0.981 | [61] 0.977 | [65] 0.97 | [67] 0.973 | [68] 0.994 | [69] 0.982 | [70] 0.996 | [71] 0.977
active: [11] 0.319 | [15] 0.428 | [16] 0.199 | [17] 0.485 | [21] 0.264 | [23] 0.413 | [24] 0.315 | [25] 0.266 | [26] 0.335 | [27] 0.324 | [28] 0.353 | [29] 0.446 | [31] 0.256 | [33] 0.315 | [35] 0.286 | [36] 0.302 | [37] 0.545 | [38] 0.335 | [39] 0.378 | [41] 0.491 | [42] 0.284 | [43] 0.397 | [44] 0.482 | [45] 0.297 | [47] 0.461 | [50] 0.342 | [52] 0.274 | [55] 0.233 | [57] 0.316 | [58] 0.355 | [59] 0.467 | [60] 0.315 | [62] 0.422 | [63] 0.337 | [64] 0.399 | [66] 0.368
